Consider eleven molecules from PubChem BioAssay (NCATS).

Test [1] can be described thus: Validation screen for inhibitors of Lassa infection (AID 463096; calls by dose curve; also: potency is read from the fitted curve at half-maximal effect).
A short description of test [2]: Validation screen for small molecules that induce DNA re-replication in MCF 10A normal breast cells (AID 463097). Also: nearly all actives have a fitted effect of over 60% in size. In short, it runs like this: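 250 MCF 10A cells/well; compound pin-transferred; 48 hr, 37 C, 5% CO2; Hoechst 40 min; imaged 405/500-530 nm. Hits = more high-intensity nuclei.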
A short description of test [3]: Quantitative high throughput screen for delayed death inhibitors of the malarial parasite plastid, 48 hour incubation (AID 488752). Also: nearly all actives have a fitted effect of over 65% in size. Also: potency is read from the fitted curve at half-maximal effect. The gist of the method:
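Luciferase-expressing P. falciparum in RBCs, 2% Hct, 0.1% parasitemia final; RPMI 1640 + 0.5% Albumax; 48 h, 37 C, 5% CO2; luminescence readout, signal drop = growth inhibition.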

The target in test [4] is M-phase phosphoprotein 8 (Homo sapiens) (UniProt Q99549). Description: qHTS Validation Assay for Inhibitors for MPP8 Chromodomain Interactions with Methylated Histone Tails (AID 488949).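 Also: AlphaScreen signal from MPP8 chromodomain bound to biotinylated H3K9me3 peptide; top concentration of the series differs between compounds; nearly all actives have a fitted effect of over 55% in size.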 The gist of the method: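 AlphaScreen read-out: streptavidin donor and nickel chelate acceptor beads (final 10 ug/mL), 30 min in the dark at RT. Complex of 50 nM MPP8 and 50 nM b-H3(1-18)K9me3 peptide had been exposed to compounds for 30 min beforehand.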

The target of test [5] is Transient receptor potential cation channel subfamily V member 1 (Homo sapiens) (UniProt Q8NER1). As to the kind of experiment: HTS Assay for Compounds that Act as Enhancers of the Vanilloid Receptor 1 (AID 488979). The gist of the method:
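Calcium influx kinetics via Fluo-8 (480/520 nm) in TRPV1-expressing cells, 2000/well cultured overnight at 35.5C. Compound-alone read 3 min (agonist phase), followed by EC20 capsaicin challenge for 2 min (enhancer phase).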

Test [6] has as its target Thyrotropin receptor (Homo sapiens) (UniProt P16473). Description: qHTS Assay for Antagonists of the Thyroid Stimulating Hormone Receptor (AID 488980). Also: series mostly up to about 58 µM. The gist of the method:
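TSHR-HEK293 cells; 70 uM RO 20-1724 PDE inhibitor; compound + EC80 TSH (4 nM final); anti-cAMP cryptate antibody/cAMP-d2 in lysis buffer, 30 min RT; HTRF 665/620 nm read.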

The nature of test [7]: Quantitative high throughput screen for delayed death inhibitors of the malarial parasite plastid, 96 hour incubation (AID 488745). Also: nearly all actives have a fitted effect of over 70% in size. Also: potency is read from the fitted curve at half-maximal effect. In short, it runs like this:
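Luciferase-expressing P. falciparum, infected RBCs 2% Hct/0.1% parasitemia (final); 96 h cpd exposure, 37 C, 5% CO2; RPMI 1640 + 0.5% Albumax, bicarbonate, gentamycin. Readout: luminescence loss = growth inhibition.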

For test [8], the target named is Ubiquitin carboxyl-terminal hydrolase 2 (Homo sapiens) (UniProt O75604). Description: qHTS Validation Assay for Inhibitors of Ubiquitin-specific Protease USP2a Using CHOP2 as the Reporter (AID 463106). In short, it runs like this: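 Readout was coupled fluorescence (Ex 485/Em 531 nm), read 60 min after adding 25 nM final Ub-CHOP2 and 25 nM reporter substrate. Beforehand, 10 nM final USP2 core had 30 min at RT with compound in pH 8.0 buffer. Curves were fitted after normalization to NEM and flagged for artifacts using time-zero reads.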

Test [9] concerns the target DNA polymerase III PolC-type (Bacillus subtilis (strain 168)) (UniProt P13267). Description: qHTS Validation Assay for the Inhibitors of DNA Replication in Gram-Positive Bacteria (AID 485295).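 Also: reconstituted holoenzyme with PolC plus beta clamp SSB and primase; PicoGreen fluorescence of double-stranded DNA made on primed circular M13 template; series mostly up to about 57 µM.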 In short, it runs like this:
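PicoGreen fluorescence (ex 480–485/em 535–540 nm) reports dsDNA synthesized on ssM13Gori template with dNTPs/NTPs. Enzyme: holoenzyme rebuilt from purified PolC, beta subunit, SSB and primase. Compound preincubated before substrate addition; RT throughout.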

The target in test [10] is Tumor susceptibility gene 101 protein (Homo sapiens) (UniProt Q99816). As to the kind of experiment: qHTS Validation Assay for Iinhibitors of HIV-1 Budding by Blocking the Interaction of PTAP/TSG101 (AID 485342; calls by dose curve). In short, it runs like this:
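FP read-out: FITC-PTAP peptide, 50 nM final, binding Tsg101 binding domain, 10 uM final; 20 min r.t.; 10 mM HEPES pH 7.5, 0.15 M NaCl, 0.01% Tween 20, 3 mM EDTA, 0.1 mM TCEP.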

Test [11] deals with Beta-2 adrenergic receptor (Homo sapiens) (UniProt P07550). Description: qHTS validation assay of beta-arrestin-biased ligands of beta2-adrenergic receptor (AID 485366). The gist of the method: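 Agonist activity is measured as luciferase luminescence downstream of beta-arrestin recruitment to recombinant beta2-AR in Tango cells. Exposure lasts 18 hr at 37 degrees C, and curves are categorized by r2, response size and activity.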

Test [12] deals with Thioredoxin reductase 1, cytoplasmic (Rattus norvegicus) (UniProt O89049). As to the kind of experiment: qHTS Assay for Inhibitors of Mammalian Selenoprotein Thioredoxin Reductase 1 (TrxR1) (AID 488773). Also: nearly all actives have a fitted effect of over 40% in size. Also: potency is read from the fitted curve at half-maximal effect. As to conditions: Potency: inhibition. The gist of the method:
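Inhibition is scored from the loss of NADPH fluorescence between first and last reads of an 8-min kinetic run. Selenite (400 uM) was the substrate, added after 15 min compound preincubation at room temperature.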

The target of test [13] is Flap endonuclease 1 (Homo sapiens) (UniProt P39748). As to the kind of experiment: qHTS Validation Assay for the Inhibitors of Human Flap endonuclease 1 (FEN1) (AID 488816). In short, it runs like this: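 qHTS format: compounds and 10 nM FEN1 incubated 15 min at room temperature before adding 50 nM substrate. Cleavage followed by reads at 0 and 15 min; normalized data fitted to a four-parameter Hill curve.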

For test [14], the target named is Chromobox protein homolog 1 (Homo sapiens) (UniProt P83916). Description: qHTS Validation Assay for Inhibitors of HP1-beta Chromodomain Interactions with Methylated Histone Tails (AID 488953). Also: nearly all actives have a fitted effect of over 50% in size. Also: potency is read from the fitted curve at half-maximal effect. The gist of the method:
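AlphaScreen proximity readout: streptavidin donor and Ni-chelate acceptor beads, 10 ug/mL final, 30 min dark, RT. Complex of 50 nM HP1-beta and 50 nM b-H3(1-18)K9me3 formed 30 min, then compound-treated 30 min; PBS pH 7.4/0.01% Tween-20.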

For test [15], the target named is Methanococcus maripaludis chaperonin (MmCpn) (UniProt Q6LX38). As to the kind of experiment: High-Throughput Screening for Modulators of Cytosolic Chaperonin Activity: MmCpn Primary Screen (AID 488978). The gist of the method: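 ADP formation read by HTRF Transcreener, 665/590 nm emission after 320 nm excitation. Enzyme: archaeal chaperonin at 50 nM final; substrate ATP 30 uM final; 10 min, 37C, after 5 min compound preincubation at RT.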

Test [16] concerns the target D(1A) dopamine receptor (Homo sapiens) (UniProt P21728). Description: HTS Assay for Allosteric Agonists of the Human D1 Dopamine Receptor: Primary Screen for Agonists (AID 488981). In short, it runs like this: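 Calcium flux in an inducible, force-coupled HEK293 Trex D1 line (overnight at 30 C): agonist mode is the 180 s kinetic read after compound; potentiator mode is the following 180 s read after dopamine at EC20.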

For test [17], the target named is ATP-dependent 6-phosphofructokinase (Trypanosoma brucei brucei) (UniProt O15648). Description: qHTS Validation Assay to Find Inhibitors of T. brucei phosphofructokinase (AID 485368). Also: potency is read from the fitted curve at half-maximal effect. In short, it runs like this:
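Inhibition derived from concentration-response curves of luminescence, ranked by r2, response size and curve class; the underlying reaction used 1.25 nM PFK, 0.1 mM ATP and 0.5 mM F6P, 45 min, room temperature.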

Test [18] concerns the target Thioredoxin reductase 1, cytoplasmic (Rattus norvegicus) (UniProt O89049). Description: qHTS Assay for Substrates of Mammalian Selenoprotein Thioredoxin Reductase 1 (TrxR1) (AID 488772).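 Also: series mostly up to about 57 µM; a drop in NADPH fluorescence below the no-compound background marks a TrxR1 substrate.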 In short, it runs like this: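 In this dual-purpose format, potential substrates are identified from the first fluorescence read after selenite addition, not from the 8-minute delta. Rat enzyme is preincubated with NADPH and then with compound at ~22 deg C.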

A short description of test [19]: qHTS Validation Assay to Find Inhibitors of Chronic Active B-Cell Receptor Signaling (AID 485345; active = well fitted curve in the direction sought with a large enough effect in the main read-out, with a control signal flat, not every such curve was filed as active). The gist of the method:
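Read-out: ratio of filter-corrected green (IkappaBalpha fusion) to red (native) luciferase signal in doxycycline-induced TMD8 cells after 4 h at 37C. Titration spanned 46 uM–3 nM; Data were normalised to basal cells and 10 uM MG-132 wells.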

Results filed as inconclusive are left out. Calls of active or inactive are those of the source. Unless noted, calls follow the shape of the dose curve; as a rule, active = well fitted curve in the direction sought with a large enough effect; inconclusive = small, poorly fitted or top-dose-only effect, or another doubt; inactive = no such curve, though single readings can be large; an effect the other way counts as inactive or inconclusive.

Chain of Methanococcus maripaludis chaperonin (MmCpn) (Q6LX38 1-543): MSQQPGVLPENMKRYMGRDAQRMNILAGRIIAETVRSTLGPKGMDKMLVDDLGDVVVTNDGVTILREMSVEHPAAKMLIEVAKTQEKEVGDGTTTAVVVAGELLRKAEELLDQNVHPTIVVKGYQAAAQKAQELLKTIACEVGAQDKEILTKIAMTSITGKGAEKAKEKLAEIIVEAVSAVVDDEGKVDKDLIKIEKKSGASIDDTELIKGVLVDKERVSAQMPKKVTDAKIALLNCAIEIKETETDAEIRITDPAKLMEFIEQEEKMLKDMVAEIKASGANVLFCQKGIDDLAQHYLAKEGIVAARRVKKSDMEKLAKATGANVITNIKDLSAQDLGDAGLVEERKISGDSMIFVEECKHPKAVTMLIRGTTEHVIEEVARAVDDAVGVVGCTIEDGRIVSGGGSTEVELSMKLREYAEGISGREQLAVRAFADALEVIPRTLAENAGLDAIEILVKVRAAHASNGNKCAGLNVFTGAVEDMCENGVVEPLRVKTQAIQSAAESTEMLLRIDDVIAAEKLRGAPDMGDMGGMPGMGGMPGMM
Chain of M-phase phosphoprotein 8 (Homo sapiens) (Q99549 whole entry, looked up): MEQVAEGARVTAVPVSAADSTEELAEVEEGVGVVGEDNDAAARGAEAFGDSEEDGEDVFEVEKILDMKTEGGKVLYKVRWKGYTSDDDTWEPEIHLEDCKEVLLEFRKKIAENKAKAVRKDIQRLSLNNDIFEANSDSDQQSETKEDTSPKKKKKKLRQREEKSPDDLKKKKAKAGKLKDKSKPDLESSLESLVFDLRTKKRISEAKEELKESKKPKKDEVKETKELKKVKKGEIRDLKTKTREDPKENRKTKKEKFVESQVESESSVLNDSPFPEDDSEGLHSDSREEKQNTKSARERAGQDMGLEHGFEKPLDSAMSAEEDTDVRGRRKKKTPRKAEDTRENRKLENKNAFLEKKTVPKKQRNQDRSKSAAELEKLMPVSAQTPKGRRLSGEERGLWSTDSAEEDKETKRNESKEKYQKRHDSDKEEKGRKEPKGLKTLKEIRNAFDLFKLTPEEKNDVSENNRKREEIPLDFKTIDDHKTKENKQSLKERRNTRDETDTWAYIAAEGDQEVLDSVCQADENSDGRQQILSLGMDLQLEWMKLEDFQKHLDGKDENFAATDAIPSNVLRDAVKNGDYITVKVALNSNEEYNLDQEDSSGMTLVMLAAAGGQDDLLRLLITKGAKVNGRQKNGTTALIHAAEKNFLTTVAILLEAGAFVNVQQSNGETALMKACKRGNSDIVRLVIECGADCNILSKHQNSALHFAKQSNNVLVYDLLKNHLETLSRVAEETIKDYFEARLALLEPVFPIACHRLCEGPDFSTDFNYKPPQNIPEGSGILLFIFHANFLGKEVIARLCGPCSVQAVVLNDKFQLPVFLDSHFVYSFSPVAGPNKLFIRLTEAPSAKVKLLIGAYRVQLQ
Chain of ATP-dependent 6-phosphofructokinase (Trypanosoma brucei brucei) (O15648 whole entry, looked up): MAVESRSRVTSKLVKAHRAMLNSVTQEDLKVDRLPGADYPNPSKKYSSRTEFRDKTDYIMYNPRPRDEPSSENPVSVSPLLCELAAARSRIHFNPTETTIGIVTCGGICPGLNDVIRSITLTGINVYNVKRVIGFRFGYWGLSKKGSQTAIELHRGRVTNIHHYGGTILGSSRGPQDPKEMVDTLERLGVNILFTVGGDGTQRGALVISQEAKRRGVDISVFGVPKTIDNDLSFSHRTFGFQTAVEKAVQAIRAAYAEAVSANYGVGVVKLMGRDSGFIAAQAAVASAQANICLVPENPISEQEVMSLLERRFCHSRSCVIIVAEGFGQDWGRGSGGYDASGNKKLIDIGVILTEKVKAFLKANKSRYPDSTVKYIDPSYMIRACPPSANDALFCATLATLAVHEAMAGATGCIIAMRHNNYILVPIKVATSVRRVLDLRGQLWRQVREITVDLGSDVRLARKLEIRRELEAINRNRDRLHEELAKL
Chain of Transient receptor potential cation channel subfamily V member 1 (Homo sapiens) (Q8NER1 whole entry, looked up): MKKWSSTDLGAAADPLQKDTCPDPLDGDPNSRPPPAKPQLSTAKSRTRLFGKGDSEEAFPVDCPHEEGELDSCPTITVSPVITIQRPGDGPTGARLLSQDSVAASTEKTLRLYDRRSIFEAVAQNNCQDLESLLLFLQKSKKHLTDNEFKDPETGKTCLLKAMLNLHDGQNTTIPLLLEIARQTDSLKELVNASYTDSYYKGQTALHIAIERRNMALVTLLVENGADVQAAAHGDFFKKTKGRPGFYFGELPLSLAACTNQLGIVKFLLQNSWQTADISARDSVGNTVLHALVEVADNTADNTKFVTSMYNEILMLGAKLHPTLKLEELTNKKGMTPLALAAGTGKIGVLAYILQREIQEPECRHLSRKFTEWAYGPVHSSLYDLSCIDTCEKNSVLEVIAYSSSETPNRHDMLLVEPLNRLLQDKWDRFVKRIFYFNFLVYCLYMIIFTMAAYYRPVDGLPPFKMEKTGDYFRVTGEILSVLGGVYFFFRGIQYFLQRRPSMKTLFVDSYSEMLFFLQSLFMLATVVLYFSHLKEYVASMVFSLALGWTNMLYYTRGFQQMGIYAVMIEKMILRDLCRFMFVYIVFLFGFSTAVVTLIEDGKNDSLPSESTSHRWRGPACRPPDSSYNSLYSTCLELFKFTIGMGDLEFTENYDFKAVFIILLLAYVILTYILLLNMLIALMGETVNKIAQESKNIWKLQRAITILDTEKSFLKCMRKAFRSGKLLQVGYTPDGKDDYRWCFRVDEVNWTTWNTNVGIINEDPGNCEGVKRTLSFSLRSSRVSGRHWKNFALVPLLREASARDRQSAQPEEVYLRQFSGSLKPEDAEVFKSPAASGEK
Chain of Tumor susceptibility gene 101 protein (Homo sapiens) (Q99816 whole entry, looked up, the tested form may be a part): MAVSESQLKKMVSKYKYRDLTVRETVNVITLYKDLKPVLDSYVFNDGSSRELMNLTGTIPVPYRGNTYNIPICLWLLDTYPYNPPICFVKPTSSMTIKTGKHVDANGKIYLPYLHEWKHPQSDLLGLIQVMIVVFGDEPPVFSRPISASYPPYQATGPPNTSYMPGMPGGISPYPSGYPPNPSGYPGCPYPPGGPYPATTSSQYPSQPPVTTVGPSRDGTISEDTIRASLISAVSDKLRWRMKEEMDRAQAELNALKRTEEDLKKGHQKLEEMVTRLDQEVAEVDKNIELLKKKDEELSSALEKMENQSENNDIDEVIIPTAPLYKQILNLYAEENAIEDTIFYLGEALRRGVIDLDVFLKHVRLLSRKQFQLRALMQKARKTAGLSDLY
Chain of Ubiquitin carboxyl-terminal hydrolase 2 (Homo sapiens) (O75604 whole entry, looked up): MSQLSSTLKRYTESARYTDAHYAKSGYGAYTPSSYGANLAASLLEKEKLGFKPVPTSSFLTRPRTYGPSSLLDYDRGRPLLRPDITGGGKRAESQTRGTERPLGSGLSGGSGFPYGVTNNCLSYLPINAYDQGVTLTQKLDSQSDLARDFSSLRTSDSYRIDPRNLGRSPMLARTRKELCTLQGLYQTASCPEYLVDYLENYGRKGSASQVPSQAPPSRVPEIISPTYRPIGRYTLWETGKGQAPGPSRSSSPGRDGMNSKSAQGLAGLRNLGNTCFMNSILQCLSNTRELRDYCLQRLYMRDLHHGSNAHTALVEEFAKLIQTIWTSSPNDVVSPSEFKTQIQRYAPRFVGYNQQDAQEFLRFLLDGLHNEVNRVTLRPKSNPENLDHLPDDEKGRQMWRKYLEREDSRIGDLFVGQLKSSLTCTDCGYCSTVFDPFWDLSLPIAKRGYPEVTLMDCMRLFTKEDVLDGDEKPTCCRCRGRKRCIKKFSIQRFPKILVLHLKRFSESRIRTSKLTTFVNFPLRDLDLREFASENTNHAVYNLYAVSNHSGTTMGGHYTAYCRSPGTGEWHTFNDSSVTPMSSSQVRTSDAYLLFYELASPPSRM
Chain of Beta-2 adrenergic receptor (Homo sapiens) (P07550 whole entry, looked up): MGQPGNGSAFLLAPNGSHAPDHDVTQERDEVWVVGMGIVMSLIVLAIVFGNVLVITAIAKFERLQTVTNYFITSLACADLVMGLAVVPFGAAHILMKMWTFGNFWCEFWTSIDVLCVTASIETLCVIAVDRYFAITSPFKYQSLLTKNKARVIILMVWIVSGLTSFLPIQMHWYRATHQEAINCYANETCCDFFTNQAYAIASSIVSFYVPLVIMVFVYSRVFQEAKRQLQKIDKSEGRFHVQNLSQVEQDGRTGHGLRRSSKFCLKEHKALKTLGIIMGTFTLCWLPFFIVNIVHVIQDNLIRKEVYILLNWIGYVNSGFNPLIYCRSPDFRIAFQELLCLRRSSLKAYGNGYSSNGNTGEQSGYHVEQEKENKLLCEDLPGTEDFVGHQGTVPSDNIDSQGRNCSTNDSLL
Chain of D(1A) dopamine receptor (Homo sapiens) (P21728 whole entry, looked up): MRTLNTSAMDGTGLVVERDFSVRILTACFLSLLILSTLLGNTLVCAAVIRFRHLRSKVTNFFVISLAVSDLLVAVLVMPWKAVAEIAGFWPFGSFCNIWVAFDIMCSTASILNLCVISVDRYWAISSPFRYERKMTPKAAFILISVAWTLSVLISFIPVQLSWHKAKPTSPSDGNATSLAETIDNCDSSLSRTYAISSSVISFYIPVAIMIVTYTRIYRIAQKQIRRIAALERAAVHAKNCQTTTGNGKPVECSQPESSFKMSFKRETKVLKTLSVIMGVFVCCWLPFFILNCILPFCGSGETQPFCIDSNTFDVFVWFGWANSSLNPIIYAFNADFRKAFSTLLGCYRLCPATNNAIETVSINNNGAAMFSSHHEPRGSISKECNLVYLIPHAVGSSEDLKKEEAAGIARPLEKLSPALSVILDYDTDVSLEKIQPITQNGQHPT
Chain of Chromobox protein homolog 1 (Homo sapiens) (P83916 whole entry, looked up): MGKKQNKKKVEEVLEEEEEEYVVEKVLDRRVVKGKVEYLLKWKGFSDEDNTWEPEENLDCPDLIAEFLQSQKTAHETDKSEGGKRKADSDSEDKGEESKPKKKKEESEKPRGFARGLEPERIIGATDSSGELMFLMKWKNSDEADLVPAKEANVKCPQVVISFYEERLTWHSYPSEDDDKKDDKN

As to `CNC(=O)OCC[N+](C)(C)C`, the Potency entry in test [1], in [2], in test [3] and in [4] was “inactive” in each case. Besides, the outcome in test [5] and in test [6] was inactive.

In the case of `CN1C2CCC1CC(OC(c1ccccc1)c1ccc(Cl)cc1)C2` (stereo not drawn), the Potency is 8.91 µM (active) in [1], 0.147 µM (active) in test [7] and 6.57 µM (active) in test [3]. Also, the call in test [6] was inactive.

`O=[N+]([O-])/C=C/c1ccc2c(c1)OCO2`: the Potency result in [8], in [9], in test [13], in [4] and in test [16] was “inactive” each time. The result in [10], in [11] and in test [15] was inactive. Further, the Potency in test [12] was 7.52 µM (active); in test [14] it was 14.1 µM (active).

On to `COc1ccc2c(c1)c(CCN1CCOCC1)c(C)n2C(=O)c1cccc(Cl)c1Cl`, for which the Potency result in test [8], in test [9], in test [17], in test [12] and in test [13] was “inactive” each time. Also, the call in test [10], in [11], in test [18] and in [15] was inactive. In addition, in test [14], the Potency is 44.7 µM (active).

With `CN1C2CCC1CC(OC(c1ccccc1)c1ccccc1N)C2` (stereo not drawn), the Potency entry in test [1], in test [2], in test [8], in test [9], in test [19] and in test [17] was “inactive” each time. Also, the Potency result in [7], in [3], in [12], in test [13], in test [4] and in [16] was “inactive” each time. Further, the call in test [10], in [11], in test [18], in [15] and in test [6] was inactive.

In the case of `COc1ccc2c(c1OC)C(=O)OC2C1c2cc3c(cc2CCN1C)OCO3` (stereo not drawn), the Potency result in test [1] and in test [2] was “inactive” in each case. The result in test [5] was inactive.

As to `O=P(O)(O)C(Cl)(Cl)P(=O)(O)O`, the Potency result in test [1], in test [2], in test [7], in test [3] and in test [4] was “inactive” in each case. Further, the result in test [5] and in test [6] was inactive.

For `CC1OC1P(=O)(O)O` (stereo not drawn), the Potency entry in [2], in test [7], in test [3] and in test [4] was “inactive” in each case. Besides, the result in test [5] and in test [6] was inactive.

Regarding `CN1CC[C@@]2(C)c3cc(O)ccc3N(C)C12` (stereo partly drawn), the Potency entry in [8], in test [9], in [19], in [13], in test [4] and in test [16] was “inactive” throughout. Moreover, the call in test [10], in [11], in test [18], in [15], in test [5] and in test [6] was inactive. The Potency was 14.7 µM (active) in test [3] and 0.0095 µM (active) in test [14].

For `CCCN1CCc2cccc3c2[C@H]1Cc1ccc(O)c(O)c1-3`, the Potency result in test [8] and in test [9] was “inactive” each time. Besides, the molecule was called inactive in [10], in test [11], in test [18] and in test [15]. The Potency in test [17] is 12 µM (active); in [12], 23.8 µM (active); in test [14], 70.8 µM (active).

For the molecule `Oc1ccc2c3c1O[C@H]1c4oc5ccccc5c4C[C@@]4(O)C(C2)N(CC2CC2)CCC314` (stereo partly drawn), the figures for the Potency in test [1] and in test [7] were 7.94 µM (active) and 7.38 µM (active), respectively. For the same molecule, the Potency entry in [2], in test [8], in [9], in test [19], in test [17] and in test [12] was “inactive” throughout. Also, the Potency entry in test [13], in test [4] and in [14] was “inactive” each time. Besides, the molecule was called inactive in test [10], in test [11], in test [18], in test [15], in test [5] and in test [6].
